The text below walks through data of PubChem BioAssay.

A short description of test [1]: anti-His antibody binders, primary screen, artefact control for SMM control protein annotation, biochemical, small-molecule microarray, 635 nm fluorescence (AID 1128).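 Note: score merges feature fluorescence with signal-to-noise for each printed compound spot.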 As to conditions: anti-His Alexa647 antibody binding, higher = more signal.
Test [2] relates to Human papillomavirus type 1a E7 protein (residues 1-88). The experiment in a line: HPV1a E7 small-molecule binders, primary screen, biochemical, small-molecule microarray, residues 1-88, 635 nm (AID 1129). As to conditions: small-molecule microarray binding, fluorescence 635 nm; higher = more signal.
Test [3] has as its target Focal adhesion kinase 1 (Homo sapiens) (UniProt Q05397). The test can be described thus: small-molecule microarray binders of FAK, primary screen, biochemical, 635/667 nm fluorescence, BSA, DTT (AID 1130).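 Note: composite of spot emission at 667 nm and signal to noise over triplicate slides.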 Particulars: PTK2 binding, 635 nm fluorescence, higher = more signal.
For test [4], the system named is Fibrinogen (Alexa647-labelled). The test can be described thus: fibrinogen binders on compound microarrays, profiling panel, artefact control for SMM control-protein annotation, biochemical, small-molecule microarray, 635/667 nm fluorescence (AID 1131).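 Note: z-score merges 667 nm fluorescence with per-spot signal-to-noise over triplicate slides.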 Particulars: fibrinogen-A647 binding fluorescence, higher = more signal.
Test [5] addresses Follistatin (Homo sapiens) (UniProt P19883). The experiment in a line: follistatin binders on small-molecule microarrays, primary screen, biochemical, small-molecule microarray, 635/667 nm fluorescence (AID 1132). As to conditions: FST binding, 635 nm fluorescence, higher = more signal.
The target of test [6] is Fibroblast growth factor 2 (Homo sapiens) (UniProt P09038). The experiment in a line: FGF2 binders on small-molecule microarrays, primary screen, biochemical, small-molecule microarray, 635/667 nm fluorescence (AID 1133). As to conditions: small-molecule microarray binding, FGF2, fluorescence 635/667; higher = more signal.
Fibroblast growth factor 2 (Homo sapiens), sequence (P09038 whole entry, looked up): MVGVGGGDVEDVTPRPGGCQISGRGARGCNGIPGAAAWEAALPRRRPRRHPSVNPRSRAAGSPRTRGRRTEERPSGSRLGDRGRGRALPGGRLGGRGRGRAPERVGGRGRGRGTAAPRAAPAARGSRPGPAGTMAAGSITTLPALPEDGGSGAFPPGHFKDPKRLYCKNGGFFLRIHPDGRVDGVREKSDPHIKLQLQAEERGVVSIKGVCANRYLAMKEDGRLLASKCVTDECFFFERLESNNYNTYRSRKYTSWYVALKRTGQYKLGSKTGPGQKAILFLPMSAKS
The nature of test [7]: mitochondrial membrane potential change in A549 cells, profiling panel, cell-based, JC-1 fluorescence, basal, 24 h, 100 nL (AID 1138).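 Note: A549 lung adenocarcinoma cells under basal conditions with no added stimulus; test concentration not given here.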 As to conditions: higher = more signal.
For test [8], the system named is Lefty1. The experiment in a line: Lefty1 binders on small-molecule microarrays, primary screen, biochemical, small-molecule microarray, 635/667 nm fluorescence (AID 1139). As to conditions: small-molecule microarray binding, fluorescence 635/667; higher = more signal.
The test system of test [9] is wheat germ agglutinin (Triticum aestivum), Alexa647-labelled. The test can be described thus: wheat germ agglutinin binders on compound microarrays, profiling panel, artefact control for SMM control-protein annotation, biochemical, small-molecule microarray, 635/667 nm fluorescence (AID 1140).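 Note: score merges 667 nm feature emission with signal to noise over triplicate slides.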 As to conditions: WGA-A647 binding, 635 nm fluorescence, higher = more signal.

In test [10] the target is Luciferin 4-monooxygenase (Photinus pyralis) (UniProt P08659). The experiment in a line: firefly luciferase enzyme inhibitors, primary screen, biochemical, luminescence, purified enzyme, 2006 set (AID 1141).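 Note: cell-free assay with purified firefly luciferase at 100 ng per well in PBS; test concentration not given here.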 Particulars: SteadyGlo luminescence, 30 min, higher = more signal, called active from +8 up or from −8 down.
Luciferin 4-monooxygenase (Photinus pyralis), sequence (P08659 whole entry, looked up): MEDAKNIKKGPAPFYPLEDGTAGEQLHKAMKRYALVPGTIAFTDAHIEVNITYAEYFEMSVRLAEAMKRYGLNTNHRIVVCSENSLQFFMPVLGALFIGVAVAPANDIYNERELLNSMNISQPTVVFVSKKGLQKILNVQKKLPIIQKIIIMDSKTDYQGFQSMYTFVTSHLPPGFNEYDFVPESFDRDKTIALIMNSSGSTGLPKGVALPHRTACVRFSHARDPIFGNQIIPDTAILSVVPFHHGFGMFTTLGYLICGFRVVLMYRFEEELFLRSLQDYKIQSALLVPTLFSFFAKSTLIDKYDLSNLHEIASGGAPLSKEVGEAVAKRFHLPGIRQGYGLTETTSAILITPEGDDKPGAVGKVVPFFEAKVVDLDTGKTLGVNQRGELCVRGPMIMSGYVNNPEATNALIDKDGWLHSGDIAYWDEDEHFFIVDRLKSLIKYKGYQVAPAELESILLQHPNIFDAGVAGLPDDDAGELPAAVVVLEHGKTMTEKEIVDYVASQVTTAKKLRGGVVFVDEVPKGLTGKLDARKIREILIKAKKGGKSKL
Test [11] has as its system Wnt5a (protein binding on small-molecule microarray). The test can be described thus: Wnt5a binders on small-molecule microarray, primary screen, biophysical, 635/667 nm fluorescence (AID 1142).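 Note: fluorescence read at 667 nm with signal to noise per printed feature.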 As to conditions: 635 nm fluorescence, higher = more signal.
Test [12] can be described thus: cell viability in Huh7 cells, primary screen, cytotoxicity control for HCV replication inhibitor project, CellTiter-Glo luminescence, basal, 48 h (AID 1143).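 Note: Huh7 hepatoma cells carrying a hepatitis C replication reporter with no stimulus; test concentration not given here.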 Particulars: Huh7 HCV replicon, higher = more signal, called active from +8 up or from −8 down.
Test [13] is described as follows: P. aeruginosa biofilm formation inhibitors, primary screen, PAO1 strain, BacTiter-Glo luminescence, LB-PBS (AID 1144). Particulars: 12 h, higher = more signal.
Test [14] is described as follows: CREB reporter modulators without forskolin, primary screen, cell-based, PC12, CRE-LacZ reporter, unstimulated (AID 1145). Particulars: no forskolin, luminescence, 4.5 h, higher = more signal, called active from +8 up or from −8 down.
Test [15] in a line: CREB reporter modulators under forskolin, primary screen, cell-based, PC12, CRE-LacZ reporter, forskolin-stimulated (AID 1146).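 Note: PC12 cells with 6xCRE LacZ reporter stimulated by forskolin 10 µM; beta-galactosidase reporter signal reflecting CREB driven transcription.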 Particulars: luminescence, 4.5 h, higher = more signal, called active from +8 up or from −8 down.
Test [16] deals with Streptavidin (Streptomyces avidinii) (UniProt P22629). The test can be described thus: streptavidin binders on small-molecule microarray, primary screen, artefact control for SMM compound annotation, biophysical, 635/667 nm fluorescence (AID 1147).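 Note: signal reflects streptavidin binding to arrayed compounds as a control protein.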 Particulars: streptavidin binding, higher = more signal.
Streptavidin (Streptomyces avidinii), sequence (P22629 whole entry, looked up): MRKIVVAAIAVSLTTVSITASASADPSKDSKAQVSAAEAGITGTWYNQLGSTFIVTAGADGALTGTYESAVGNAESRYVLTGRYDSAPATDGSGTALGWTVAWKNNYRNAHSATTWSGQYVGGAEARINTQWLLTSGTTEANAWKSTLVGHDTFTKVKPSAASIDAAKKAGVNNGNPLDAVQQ
Test [17] in a line: small-molecule binders of probe aInhba, primary screen, biochemical, small-molecule microarray, 635/667 nm fluorescence (AID 1148).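 Note: score merges 667nm spot fluorescence with signal-to-noise for antibody binding to printed compounds.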 As to conditions: higher = more signal.
Test [18] deals with Torsin-1A (Homo sapiens) (UniProt O14656). The experiment in a line: torsin A binders from cell lysate, primary screen, small-molecule microarray, wild-type, 635/667 nm (AID 1149). As to conditions: COS7 hTOR1A-WT lysate, 635 nm fluorescence, higher = more signal.
Torsin-1A (Homo sapiens), sequence (O14656 whole entry, looked up): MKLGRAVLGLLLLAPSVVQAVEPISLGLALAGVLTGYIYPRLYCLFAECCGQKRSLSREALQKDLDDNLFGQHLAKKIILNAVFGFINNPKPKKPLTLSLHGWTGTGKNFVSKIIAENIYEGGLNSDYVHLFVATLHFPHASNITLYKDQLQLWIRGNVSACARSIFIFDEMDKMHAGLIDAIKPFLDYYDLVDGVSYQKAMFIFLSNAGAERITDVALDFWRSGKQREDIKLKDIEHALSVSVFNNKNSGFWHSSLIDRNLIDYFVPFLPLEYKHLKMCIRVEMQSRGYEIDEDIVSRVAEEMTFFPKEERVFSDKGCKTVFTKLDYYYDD
For test [19] the target is unchanged. The experiment in a line: small-molecule binders of mutant TOR1A in lysate, primary screen, cell lysate, small-molecule microarray, COS7 lysate, 635/667 nm fluorescence (AID 1150).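 Note: score pools 667 nm emission and signal to noise measuring lysate protein binding.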 Particulars: COS7 hTOR1A mutant lysate, 635 nm fluorescence, higher = more signal.
The subject of test [20] is Sonic hedgehog protein (Shh). The experiment in a line: small-molecule binders of Shh protein, primary screen, biochemical, small-molecule microarray, 635/667 nm fluorescence (AID 1151).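 Note: Shh protein binding to compounds spotted on small-molecule microarray slides; score combines spot fluorescence intensity with signal-to-noise across triplicate slides.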 As to conditions: small-molecule microarray binding, 635 nm fluorescence; higher = more signal.

Active and inactive are the calls of the source. Unless noted, the rule behind the calls is not given here.

Focal adhesion kinase 1 (Homo sapiens), sequence (Q05397 whole entry, looked up): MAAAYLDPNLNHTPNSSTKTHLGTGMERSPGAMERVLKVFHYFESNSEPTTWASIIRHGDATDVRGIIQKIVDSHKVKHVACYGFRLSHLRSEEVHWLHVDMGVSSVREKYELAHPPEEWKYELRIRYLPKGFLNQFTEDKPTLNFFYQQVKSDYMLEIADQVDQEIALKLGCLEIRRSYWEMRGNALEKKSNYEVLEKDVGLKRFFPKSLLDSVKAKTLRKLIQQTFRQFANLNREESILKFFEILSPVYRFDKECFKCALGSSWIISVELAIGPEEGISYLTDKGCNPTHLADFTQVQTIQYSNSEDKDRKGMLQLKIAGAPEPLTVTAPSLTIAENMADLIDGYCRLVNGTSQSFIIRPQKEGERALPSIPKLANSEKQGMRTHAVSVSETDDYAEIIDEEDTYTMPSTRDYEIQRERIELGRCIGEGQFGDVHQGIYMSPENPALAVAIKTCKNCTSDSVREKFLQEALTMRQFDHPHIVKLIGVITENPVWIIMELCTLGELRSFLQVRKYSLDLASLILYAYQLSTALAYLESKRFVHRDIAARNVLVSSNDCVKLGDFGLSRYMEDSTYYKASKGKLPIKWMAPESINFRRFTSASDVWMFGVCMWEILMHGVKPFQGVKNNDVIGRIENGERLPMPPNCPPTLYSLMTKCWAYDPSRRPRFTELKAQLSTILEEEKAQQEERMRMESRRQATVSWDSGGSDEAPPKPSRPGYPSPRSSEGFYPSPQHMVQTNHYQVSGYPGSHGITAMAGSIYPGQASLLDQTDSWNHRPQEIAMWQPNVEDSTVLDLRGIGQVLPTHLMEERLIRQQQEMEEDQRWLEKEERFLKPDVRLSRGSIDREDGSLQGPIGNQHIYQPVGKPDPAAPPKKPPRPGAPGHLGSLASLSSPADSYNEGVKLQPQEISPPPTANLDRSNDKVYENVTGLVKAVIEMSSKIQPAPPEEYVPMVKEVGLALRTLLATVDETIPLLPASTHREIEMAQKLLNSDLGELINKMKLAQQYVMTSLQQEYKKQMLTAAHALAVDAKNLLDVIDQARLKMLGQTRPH
Follistatin (Homo sapiens), sequence (P19883 whole entry, looked up): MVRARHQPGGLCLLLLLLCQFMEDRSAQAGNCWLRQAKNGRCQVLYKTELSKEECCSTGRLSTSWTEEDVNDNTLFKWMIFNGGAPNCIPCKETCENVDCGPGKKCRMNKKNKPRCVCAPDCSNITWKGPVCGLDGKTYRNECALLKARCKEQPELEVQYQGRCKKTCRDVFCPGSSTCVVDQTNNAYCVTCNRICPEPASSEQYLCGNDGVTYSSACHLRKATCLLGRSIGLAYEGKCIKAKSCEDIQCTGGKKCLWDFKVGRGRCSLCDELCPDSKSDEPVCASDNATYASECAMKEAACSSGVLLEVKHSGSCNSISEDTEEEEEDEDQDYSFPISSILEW

Consider `C=CCC(OC(C)=O)[C@@H]1[C@@H](N(Cc2ccc(-c3cccc(C(F)(F)F)c3)o2)C(=O)c2ccc(-c3ccccc3)cc2)c2cc(OCCCO)ccc2N1C(=O)c1ccc(-c2ccccc2)cc1` (stereo not given in full), for which the composite z-score in [1] was -0.674; in [2], -0.714; in [3] it was -0.045; in test [4] it was -0.557; in [5], 0.47; in test [6], -0.0003. Further, the composite z-score was 0.164 in test [8]; -0.0266 in test [9]; -0.0065 in test [11]; 0.0998 in [16]; -0.0403 in [17]; -0.0662 in [18]. Further, the values for the composite z-score in [19] and in [20] were 0.0093 and 0.32, respectively. Also, the z-score in test [7] is 0.872; in test [10], -0.277 (inactive); in test [12], 0.42 (inactive); in [13] it was 0.103 (inactive); in test [14] it was 0.0176 (inactive); in [15] it was 0.262 (inactive).

Turning to `COc1ccc(CCN2C(=O)[C@@]3(c4ccc([N+](=O)[O-])cc4)CC(=O)N(C4CCCCC4)[C@@H]3c3ccc(CO)cc32)cc1`, the composite z-score in test [1] is 0.521; in [2] it was -0.82; in test [3], 0.151; in [4], -0.382; in test [5], 1.42; in test [6] it was 1.4. Besides, the composite z-score was 0.563 in test [8]; -0.569 in test [9]; -0.0463 in test [11]; -0.298 in test [16]; 0.158 in [17]; 0.209 in test [18]. In addition, the composite z-score in test [19] amounted to 0.128; in [20], 1.19. Further, the z-score was -0.552 in [7]; 0.3 (inactive) in test [10]; 0.443 (inactive) in [12]; 0.0718 (inactive) in test [13]; -0.0512 (inactive) in [14]; 0.86 (inactive) in test [15].

With `COCCCNC(=O)[C@@]1(Cc2ccccc2N=[N+]=[N-])N=C(c2ccc(OCCCO)cc2)O[C@H]1c1ccccc1N=[N+]=[N-]`, the composite z-score came out at 1.73 in test [1]; 1.22 in [2]; 0.912 in test [3]; 0.849 in test [4]; 1.25 in test [5]; 0.836 in test [6]. For the same compound, the composite z-score is -0.0542 in test [8]; 1.02 in test [9]; 0.266 in test [11]; 1.14 in test [16]; 0.3 in test [17]; 0.328 in test [18]. Moreover, the composite z-score in test [19] was 1.05; in test [20], -0.319. Further, the z-score was 0.332 in test [7]; -3.37 (inactive) in [10]; -4.63 (inactive) in test [12]; -0.557 (inactive) in test [13]; 0.834 (inactive) in [14]; -0.803 (inactive) in test [15].

Turning to `COc1ccc(NN2C(C(O)c3ccc([N+](=O)[O-])cc3)C=CC3C(=O)N(C4CCCCC4)C(=O)C32)cc1` (stereo not given), the composite z-score was 0.525 in test [1]; 0.918 in [2]; 0.201 in [3]; 0.93 in test [4]; 0.737 in test [5]; -0.532 in test [6]. The composite z-score in [8] was 0.0274; in test [9] it was 1.13; in test [11], -0.0777; in test [16], 1.99; in test [17] it was 0.199; in test [18], -0.233. Besides, the composite z-score in [19] was 0.382; in test [20] it was -0.49. In addition, the z-score is 0.732 in [7]; 0.939 (inactive) in test [10]; -0.416 (inactive) in [12]; -1.05 (inactive) in [13]; -0.667 (inactive) in test [14]; -0.441 (inactive) in test [15].

Regarding `C=C(COC)/C(=C/C[C@@H](OC(C)=O)c1ccc(OCCO)cc1)c1cc(C(=O)OC)ccc1OC`, the composite z-score in test [1] is 0.531; in test [2] it was 1.21; in [3] it was 0.481; in [4], -0.367; in test [5], 1.25; in test [6], 1.5. For the same compound, the composite z-score in [8] was 1.19; in test [9], 0.195; in [11] it was 0.969; in test [16], -0.0154; in test [17], 0.0154; in test [18], 0.518. Further, the values for the composite z-score in test [19] and in test [20] were 0.672 and 1.57, respectively. The z-score in test [7] is 0.371; in test [10], -0.371 (inactive); in test [12], -0.21 (inactive); in [13] it was -0.201 (inactive); in [14] it was 1.82 (inactive); in test [15] it was 1.96 (inactive).
